Design in all cases: scale not given: direction of the effect not stated beside the values
Assay [1] concerns the target Protein translocase subunit SecA (Escherichia coli (strain K12)) (UniProt P10408). In words: Assay to Identify E. coli SecA ATPase Inhibitors. In kind it is functional. To be noted: 30 µM.
Assay [2] concerns the target T1, Ubiquitin-activating enzyme e1, putative (Leishmania donovani (strain BPK282A1)) (UniProt E9BSI1).
T1 sequence (whole entry): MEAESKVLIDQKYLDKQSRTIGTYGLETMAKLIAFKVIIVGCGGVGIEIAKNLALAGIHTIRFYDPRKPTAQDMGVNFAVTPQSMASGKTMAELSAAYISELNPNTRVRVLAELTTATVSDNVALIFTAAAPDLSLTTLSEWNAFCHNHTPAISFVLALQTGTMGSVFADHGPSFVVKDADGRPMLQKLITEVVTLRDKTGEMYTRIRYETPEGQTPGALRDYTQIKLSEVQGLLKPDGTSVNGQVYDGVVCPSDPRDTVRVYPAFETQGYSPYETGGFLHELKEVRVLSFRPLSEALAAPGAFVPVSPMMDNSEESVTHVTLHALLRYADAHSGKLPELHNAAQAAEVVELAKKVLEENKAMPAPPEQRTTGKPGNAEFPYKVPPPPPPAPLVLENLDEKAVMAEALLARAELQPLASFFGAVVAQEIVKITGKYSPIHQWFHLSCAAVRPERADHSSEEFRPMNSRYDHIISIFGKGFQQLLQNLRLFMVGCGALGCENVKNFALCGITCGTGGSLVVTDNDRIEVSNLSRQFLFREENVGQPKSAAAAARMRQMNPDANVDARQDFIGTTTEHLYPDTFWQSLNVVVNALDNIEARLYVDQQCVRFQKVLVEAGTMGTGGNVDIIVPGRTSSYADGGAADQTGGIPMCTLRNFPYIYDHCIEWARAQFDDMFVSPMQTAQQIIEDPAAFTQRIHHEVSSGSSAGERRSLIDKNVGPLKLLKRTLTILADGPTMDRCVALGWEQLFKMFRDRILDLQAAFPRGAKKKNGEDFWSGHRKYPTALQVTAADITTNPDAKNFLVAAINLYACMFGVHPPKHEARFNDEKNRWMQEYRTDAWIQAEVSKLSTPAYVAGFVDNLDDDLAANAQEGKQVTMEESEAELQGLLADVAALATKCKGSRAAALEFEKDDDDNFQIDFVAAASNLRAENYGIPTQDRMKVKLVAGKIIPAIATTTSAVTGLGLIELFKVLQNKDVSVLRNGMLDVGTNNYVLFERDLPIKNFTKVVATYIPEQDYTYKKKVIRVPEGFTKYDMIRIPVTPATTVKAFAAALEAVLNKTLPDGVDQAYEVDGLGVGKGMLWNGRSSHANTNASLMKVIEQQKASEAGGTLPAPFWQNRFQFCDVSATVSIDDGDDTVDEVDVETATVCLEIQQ
In words: Leishmania donovani Ubiquitin Activating Enzyme (LdE1). In kind it is functional. The note with it: 30 µM.

For assay [3], the target named is AMP-activated protein kinase, AMPK (Homo sapiens) (UniProt P54646+O43741+P54619+Q9UGJ0+Q9Y478+Q13131+Q9UGI9). Kind of assay: AMP-dependent Kinase enzyme assay. An in vitro enzyme assay that detects ADP turnover that is directly proportional to AMPK activity. This uses naive AMPK that is activated during the assay with MK-8722. In kind it is functional. To be noted: 30 µM.

The target in assay [4] is Sialic acid-binding Ig-like lectin 9 (Homo sapiens) (UniProt Q9Y336). Kind of assay: Hs-Siglec9 ALPHAscreen SOP 20170721. To be noted: 10 µM.
Sialic acid-binding Ig-like lectin 9 (Homo sapiens), sequence (Q9Y336 whole entry): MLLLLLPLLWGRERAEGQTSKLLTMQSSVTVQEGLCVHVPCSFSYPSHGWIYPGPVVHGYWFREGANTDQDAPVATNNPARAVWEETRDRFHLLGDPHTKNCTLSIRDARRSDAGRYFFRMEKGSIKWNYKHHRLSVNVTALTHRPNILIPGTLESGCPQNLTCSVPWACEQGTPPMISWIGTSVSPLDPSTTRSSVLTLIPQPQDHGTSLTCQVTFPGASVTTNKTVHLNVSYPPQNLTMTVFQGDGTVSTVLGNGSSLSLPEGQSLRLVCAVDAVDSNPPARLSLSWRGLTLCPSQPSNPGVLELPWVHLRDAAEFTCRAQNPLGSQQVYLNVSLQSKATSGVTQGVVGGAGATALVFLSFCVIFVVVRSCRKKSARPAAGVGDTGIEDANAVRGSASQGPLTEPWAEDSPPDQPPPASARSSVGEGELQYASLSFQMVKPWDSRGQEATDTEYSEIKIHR
In another assay the test system is Trypanosoma cruzi. Kind of assay: Trypanosoma cruzi phosphomannomutase and mannose-1-phosphate guanylyltransferase assay. In kind it is functional. To be noted: 10 µM.
Assay [5] concerns the target T2, Arginase-2, mitochondrial (Homo sapiens) (UniProt P78540).
T2 sequence (whole entry): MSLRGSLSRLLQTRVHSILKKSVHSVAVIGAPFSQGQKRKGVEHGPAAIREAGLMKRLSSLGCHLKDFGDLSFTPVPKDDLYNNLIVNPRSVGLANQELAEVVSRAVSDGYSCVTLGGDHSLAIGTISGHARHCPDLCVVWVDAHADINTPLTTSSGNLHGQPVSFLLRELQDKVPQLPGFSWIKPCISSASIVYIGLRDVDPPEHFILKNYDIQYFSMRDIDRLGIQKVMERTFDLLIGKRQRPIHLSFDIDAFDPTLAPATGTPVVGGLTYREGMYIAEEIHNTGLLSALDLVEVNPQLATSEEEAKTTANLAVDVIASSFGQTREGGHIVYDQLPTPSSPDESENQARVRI
Kind of assay: in vitro enzyme assay to detect the production of urea directly proportional to the activity of Arginase II. Note: in the data most compounds retested in dose-response had high values. In kind it is functional. The note with it: 33.3 µM.

For assay [6], the target named is T3, Proteasome subunit beta (Trypanosoma cruzi) (UniProt O96673).
T3 sequence (whole entry): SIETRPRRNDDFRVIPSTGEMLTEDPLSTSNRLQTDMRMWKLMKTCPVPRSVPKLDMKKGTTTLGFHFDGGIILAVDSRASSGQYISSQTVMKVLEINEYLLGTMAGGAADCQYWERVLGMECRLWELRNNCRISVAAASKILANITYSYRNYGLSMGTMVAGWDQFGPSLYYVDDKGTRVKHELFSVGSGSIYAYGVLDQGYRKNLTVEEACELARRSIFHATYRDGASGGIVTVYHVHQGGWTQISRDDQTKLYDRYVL
Kind of assay: Trypanosoma cruzi proteasome chymotrypsin-like activity (TcProtChymo) assay. Note: in the data most compounds retested in dose-response had high values. The note with it: 9.37 µM. The assay is classed as functional.

The species named for the next assay is Homo sapiens. In words: To identify inhibition of the IFN signalling (Jak-Stat) pathway via expression of an eGFP reporter gene under the control of an IFN-stimulated response element (ISRE) containing MxA promoter. In kind it is functional. To be noted: 30 µM. A general note: A reporter such as luciferase makes a cellular process visible.
Assay [7] has as its target T4, Tyrosyl-tRNA synthetase, putative (Trypanosoma cruzi (strain CL Brener)) (UniProt Q4DSP6).
T4 sequence (whole entry): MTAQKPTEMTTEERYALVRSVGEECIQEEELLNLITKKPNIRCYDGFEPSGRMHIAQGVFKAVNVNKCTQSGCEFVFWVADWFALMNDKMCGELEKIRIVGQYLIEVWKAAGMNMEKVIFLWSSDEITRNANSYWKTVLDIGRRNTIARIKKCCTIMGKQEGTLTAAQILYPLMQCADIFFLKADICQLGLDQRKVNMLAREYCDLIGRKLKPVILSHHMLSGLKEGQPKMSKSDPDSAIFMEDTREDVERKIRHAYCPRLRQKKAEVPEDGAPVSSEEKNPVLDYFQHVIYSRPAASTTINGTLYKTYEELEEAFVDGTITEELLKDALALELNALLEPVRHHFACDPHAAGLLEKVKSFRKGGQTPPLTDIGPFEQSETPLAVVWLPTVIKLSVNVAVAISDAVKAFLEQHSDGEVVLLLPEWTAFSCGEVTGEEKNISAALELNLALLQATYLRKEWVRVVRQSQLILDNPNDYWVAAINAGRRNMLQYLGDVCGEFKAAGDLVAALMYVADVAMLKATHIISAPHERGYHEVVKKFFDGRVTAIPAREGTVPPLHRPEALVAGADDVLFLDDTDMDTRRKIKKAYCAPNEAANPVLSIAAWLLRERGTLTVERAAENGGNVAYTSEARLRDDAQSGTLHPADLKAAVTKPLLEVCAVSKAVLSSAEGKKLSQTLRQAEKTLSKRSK
Kind of assay: Trypanosoma cruzi tyrosyl tRNA synthetase (TcYRS) _High Tyrosine SOP. Note: in the data most compounds retested in dose-response had high values. The assay is classed as functional. To be noted: 30 µM.

Assay [8] addresses T4, Tyrosyl-tRNA synthetase, putative (Trypanosoma cruzi (strain CL Brener)). Kind of assay: Trypanosoma cruzi tyrosyl tRNA synthetase (TcYRS) SOP. The assay is classed as functional. The note with it: 30 µM.
For assay [9], the target named is Chromo domain-containing protein 1 (Saccharomyces cerevisiae (strain ATCC 204508 / S288c) (Baker's yeast)) (UniProt P32657). In words: ScCHD-1 Enzyme Inhibition Assay. Note: in the data most compounds retested in dose-response had high values. In kind it is functional. To be noted: 30 µM.
Chromo domain-containing protein 1 (Saccharomyces cerevisiae (strain ATCC 204508 / S288c) (Baker's yeast)), sequence (P32657 whole entry, the tested form may be a part): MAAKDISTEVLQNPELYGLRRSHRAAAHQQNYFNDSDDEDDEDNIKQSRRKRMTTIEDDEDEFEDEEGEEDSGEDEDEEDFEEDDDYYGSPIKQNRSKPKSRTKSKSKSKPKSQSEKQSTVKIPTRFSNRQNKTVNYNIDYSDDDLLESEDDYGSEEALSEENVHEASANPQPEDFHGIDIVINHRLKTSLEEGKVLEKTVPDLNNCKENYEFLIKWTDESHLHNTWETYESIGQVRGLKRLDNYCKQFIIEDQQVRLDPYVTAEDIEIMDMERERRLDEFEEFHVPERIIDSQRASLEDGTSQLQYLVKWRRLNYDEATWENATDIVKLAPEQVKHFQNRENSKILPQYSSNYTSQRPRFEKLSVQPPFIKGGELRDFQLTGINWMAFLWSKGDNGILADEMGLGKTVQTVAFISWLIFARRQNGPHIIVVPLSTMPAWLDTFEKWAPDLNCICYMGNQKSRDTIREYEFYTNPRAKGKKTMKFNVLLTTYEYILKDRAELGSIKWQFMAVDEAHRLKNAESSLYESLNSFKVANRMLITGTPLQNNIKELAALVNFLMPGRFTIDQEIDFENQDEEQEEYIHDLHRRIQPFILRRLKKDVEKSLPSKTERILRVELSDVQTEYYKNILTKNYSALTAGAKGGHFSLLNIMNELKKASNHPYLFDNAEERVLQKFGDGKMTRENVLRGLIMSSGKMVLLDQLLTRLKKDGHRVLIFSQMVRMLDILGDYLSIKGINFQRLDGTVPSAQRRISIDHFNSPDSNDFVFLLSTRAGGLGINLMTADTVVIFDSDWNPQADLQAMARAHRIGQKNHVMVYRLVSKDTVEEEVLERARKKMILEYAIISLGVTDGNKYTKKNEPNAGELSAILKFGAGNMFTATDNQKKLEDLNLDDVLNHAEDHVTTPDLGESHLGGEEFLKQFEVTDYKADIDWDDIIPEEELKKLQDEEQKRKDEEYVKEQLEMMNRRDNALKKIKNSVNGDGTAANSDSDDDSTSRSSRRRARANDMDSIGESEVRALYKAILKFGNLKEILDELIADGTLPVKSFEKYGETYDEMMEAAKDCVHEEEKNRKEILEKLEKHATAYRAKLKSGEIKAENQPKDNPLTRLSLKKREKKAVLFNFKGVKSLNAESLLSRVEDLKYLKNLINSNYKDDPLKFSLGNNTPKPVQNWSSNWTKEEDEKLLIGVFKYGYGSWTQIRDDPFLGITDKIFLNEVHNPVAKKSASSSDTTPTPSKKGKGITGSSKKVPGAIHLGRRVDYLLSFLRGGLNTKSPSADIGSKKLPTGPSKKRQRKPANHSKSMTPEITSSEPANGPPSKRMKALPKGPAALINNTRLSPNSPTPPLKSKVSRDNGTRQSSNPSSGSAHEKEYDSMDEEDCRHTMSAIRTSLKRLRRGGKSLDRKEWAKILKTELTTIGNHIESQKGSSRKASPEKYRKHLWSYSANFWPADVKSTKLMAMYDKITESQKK

For some assays here: Entries with a potency or affinity are not part of this list.

Protein translocase subunit SecA (Escherichia coli (strain K12)), sequence (P10408 whole entry): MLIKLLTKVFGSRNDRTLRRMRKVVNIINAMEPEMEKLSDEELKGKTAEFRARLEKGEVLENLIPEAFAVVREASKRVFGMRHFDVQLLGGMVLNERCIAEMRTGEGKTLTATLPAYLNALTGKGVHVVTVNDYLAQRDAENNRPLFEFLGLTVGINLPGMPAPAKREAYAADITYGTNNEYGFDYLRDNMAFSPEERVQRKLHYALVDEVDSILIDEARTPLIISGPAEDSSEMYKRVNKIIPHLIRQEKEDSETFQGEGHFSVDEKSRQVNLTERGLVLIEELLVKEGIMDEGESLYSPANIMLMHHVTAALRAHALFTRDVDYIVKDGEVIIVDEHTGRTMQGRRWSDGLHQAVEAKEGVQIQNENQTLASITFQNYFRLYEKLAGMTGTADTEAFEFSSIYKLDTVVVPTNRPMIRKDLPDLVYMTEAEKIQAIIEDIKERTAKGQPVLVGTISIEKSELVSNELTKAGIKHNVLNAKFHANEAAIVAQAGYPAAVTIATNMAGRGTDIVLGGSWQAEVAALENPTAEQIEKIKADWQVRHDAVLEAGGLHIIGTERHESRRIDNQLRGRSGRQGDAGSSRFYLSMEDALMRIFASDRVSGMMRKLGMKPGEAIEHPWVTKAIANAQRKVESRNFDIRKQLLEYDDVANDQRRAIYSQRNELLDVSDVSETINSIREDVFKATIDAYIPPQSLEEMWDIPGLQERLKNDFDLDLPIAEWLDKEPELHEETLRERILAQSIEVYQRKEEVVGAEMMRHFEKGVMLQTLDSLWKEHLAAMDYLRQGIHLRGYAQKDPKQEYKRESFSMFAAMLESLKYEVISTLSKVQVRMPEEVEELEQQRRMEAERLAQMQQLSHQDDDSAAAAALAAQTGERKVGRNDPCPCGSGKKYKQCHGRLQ

On to `COCc1noc(-c2ccc(N(C)Cc3cc(C)no3)nc2)n1`, for which the Percent Effect in assay [1] was -1.27%; in assay [2] it was 0%; in [3], -1.25%; in [4] it was 9.06%; in the assay on Trypanosoma cruzi, 5.79%; in [5], 10.9%. In addition, the Percent Effect in assay [6] was 6.9%; in the assay listed under Homo sapiens, 17.1%; in assay [7] it was 5.82%; in assay [8] it was 7.32%; in assay [9], -6.04%.
In the case of `CN(CCNC(=O)NCc1ccncc1)C1CCCC1`, the Percent Effect in assay [1] was -0.694%; in [2], -5.41%; in assay [3] it was -4.53%; in assay [4], 1.79%; in the assay on Trypanosoma cruzi, -3.3%; in [5] it was 0.401%. Further, the Percent Effect was -6.31% in [6]; 7.43% in the assay listed under Homo sapiens; 1.48% in assay [7]; -1.24% in assay [8]; 2.18% in [9].
As for `Cc1ccc(CN2C[C@@H]3COC[C@@H](NS(C)(=O)=O)[C@@H]3C2)o1`, the Percent Effect in assay [1] is -1.26%; in assay [2], 2.67%; in assay [3] it was -0.569%; in assay [4], -2.48%; with Trypanosoma cruzi, 8.69%; in assay [5], -54.7%. For the same molecule, the Percent Effect in [6] was 12.5%; in the assay listed under Homo sapiens it was -3.72%; in assay [7], 1.04%; in [8], 17.5%; in [9] it was -8.24%.
For the molecule `O=C(c1cccc(F)c1)N1CCN2C[C@H](OCc3cccnc3)C[C@H]2C1`, the Percent Effect is -4.82% in [1]; 10.7% in assay [2]; 5.61% in assay [3]; 1.34% in [4]; -3.15% in the assay with Trypanosoma cruzi; 6.29% in assay [5]. In addition, the Percent Effect in assay [6] was 10.7%; in the assay filed under Homo sapiens it was 8.83%; in [7] it was 3.19%; in assay [8] it was 14.1%; in assay [9] it was -3.02%.
With `Cc1nn(C)c(Cl)c1C1CCCN1C(=O)c1ccc2c(c1)OCO2` (stereo not given), the Percent Effect was -1.18% in [1]; -2.7% in assay [2]; -7.03% in assay [3]; -0.722% in [4]; -5.38% in the assay with Trypanosoma cruzi; -2% in assay [5]. The Percent Effect in assay [6] is -0.901%; in the assay listed under Homo sapiens, 13.8%; in [7], 0.493%; in [8], -6.17%; in [9] it was 0.203%.
As to `CC(C)c1ncc2c(n1)CN(Cc1cccc(C#N)c1)CC2`, the Percent Effect in assay [1] is -3.01%; in assay [2], 0%; in assay [3], -28.8%; in assay [4] it was 8.37%; with Trypanosoma cruzi, 4.89%; in [5] it was 3.06%. Further, the Percent Effect in assay [6] is 5.01%; in the assay filed under Homo sapiens it was -9.04%; in assay [7], 5.39%; in assay [8] it was 4.88%; in [9], 2.88%.
As to `O=C(NCC1CCCO1)c1c(-n2cnnn2)sc2c1CCC2` (stereo not given), the Percent Effect in assay [1] was -5.27%; in assay [2], 5.26%; in assay [3], 6.31%; in assay [4] it was -1.47%; with Trypanosoma cruzi, -2.82%; in assay [5], 3.55%. Besides, the Percent Effect is 17.6% in assay [6]; -12.3% in the assay listed under Homo sapiens; 3.19% in assay [7]; 7.79% in [8]; -4.34% in [9].
As for `O=C(NCc1ccccn1)NC1CCOc2ccccc21` (stereo not given), the Percent Effect in [1] is -4.23%; in assay [2], 24.3%; in assay [3] it was -0.78%; in assay [4] it was 9.97%; in the assay with Trypanosoma cruzi, 9.19%; in assay [5] it was 1.29%. Besides, the Percent Effect was 9.52% in assay [6]; 12% in the assay listed under Homo sapiens; 9.9% in [7]; 28.1% in [8]; -5.33% in [9].
Consider `CCC1c2cccn2CCN1C(=O)c1ccc2nonc2c1` (stereo not given), for which the Percent Effect in [1] was -6.68%; in [2] it was -1.39%; in assay [3], -3.32%; in assay [4] it was -10.2%; with Trypanosoma cruzi, -3.79%; in assay [5] it was 0%. Also, the Percent Effect in assay [6] is 11.6%; in the assay listed under Homo sapiens, -4.01%; in assay [7], 3.16%; in assay [8] it was -2.56%; in [9] it was 2.02%.
`Cn1nc(CNC(=O)C2CCCC2)cc1C1CC1`: the Percent Effect in assay [1] was -6.17%; in assay [2], 10.4%; in [3], -2.49%; in assay [4] it was -7.84%; in the assay on Trypanosoma cruzi it was 5.23%; in assay [5], -0.645%. For the same molecule, the Percent Effect in assay [6] is 2.79%; in the assay listed under Homo sapiens, 6.93%; in assay [7], 0%; in assay [8], 16.7%; in [9] it was -8.08%.

The values above are taken from ChEMBL document CHEMBL3988442, “University of Dundee, Small-Polar-MMV Screening Library” (2021).
